In the supplement of paper PMC10849652:
Targets with a hit are over-represented here; the source holds about 8,800 in all. About 0.5% of all pairs of compound and target were hits.

Experiments:
Assay in all cases: log2 fold change, soluble protein after heating vs DMSO (PISA); higher = thermal stabilisation; K562 lysate, 10 uM; active = over 0.2 and 3.5 SD of the protein, either way, in both replicates (recomputed)
[1] = compound: C1=CC=C(C=C1)[C@H](COC2=CC3=C(C=C2)NC(=O)N3)NC(=O)C4=CC=CN(C4=O)CC5=CC(=C(C=C5)F)F
Summary of the method: (§1)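 To prepare the extract, K562 pellets were dounce-homogenised in PBS pH 7.4 with 1 mM MgCl2, giving crude material at 1 mg/mL protein. This was treated with 10 μM compound for 30 min, then heated in aliquots for 3 min over 48°C-58°C before pooling and addition of NP-40 to 0.5% at 4°C. Centrifugation at 21,000xg for 90 min left soluble protein in the supernatant, which TMTpro 16plex LC-MS/MS quantified with equalised channel sums. Results are log-two fold changes in thermal stability compared with solvent controls, from duplicates.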

[2] = compound: CC1=C(SC2=C1C(=N[C@H](C3=NN=C(N32)C)CC(=O)N)C4=CC=C(C=C4)Cl)C
Summary of the method: as §1

[3] = compound: CC1=C2C(=CC=C1)N=C(N(C2=O)C3=CC=CC=C3C)CN4C=NC5=C(N=CN=C54)N
Summary of the method: as §1

[4] = compound: Cc1sc2c(c1C)C(c1ccc(Cl)cc1)=N[C@@H](CC(=O)OC(C)(C)C)c1nnc(C)n1-2
Summary of the method: as §1

[5] = compound: c1ccc([C@@H]2C[C@H]2NC2CCNCC2)cc1
Summary of the method: as §1

Measured: log2 fold change

IMMT (UniProt C9J406)
inactive: [1] -0.055 | [2] 0.041 | [3] 0.049 | [4] 0.077 | [5] -0.056

HSD17B12 (UniProt Q53GQ0)
inactive: [1] -0.127 | [2] -0.006 | [3] 0.059 | [4] 0.031 | [5] -0.108

HMGB2 (UniProt P26583)
Sequence of UniProt P26583 (P26583 whole entry, looked up): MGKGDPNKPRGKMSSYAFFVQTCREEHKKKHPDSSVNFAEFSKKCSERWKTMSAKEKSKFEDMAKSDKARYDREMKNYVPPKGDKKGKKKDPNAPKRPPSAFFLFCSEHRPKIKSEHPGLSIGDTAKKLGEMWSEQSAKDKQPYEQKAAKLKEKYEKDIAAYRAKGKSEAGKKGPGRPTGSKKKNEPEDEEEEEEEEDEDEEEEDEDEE
inactive: [1] 0.022 | [2] -0.069 | [3] -0.03 | [4] 0.036 | [5] 0.161

HLTF (UniProt Q14527)
Sequence of UniProt Q14527 (Q14527 whole entry, looked up): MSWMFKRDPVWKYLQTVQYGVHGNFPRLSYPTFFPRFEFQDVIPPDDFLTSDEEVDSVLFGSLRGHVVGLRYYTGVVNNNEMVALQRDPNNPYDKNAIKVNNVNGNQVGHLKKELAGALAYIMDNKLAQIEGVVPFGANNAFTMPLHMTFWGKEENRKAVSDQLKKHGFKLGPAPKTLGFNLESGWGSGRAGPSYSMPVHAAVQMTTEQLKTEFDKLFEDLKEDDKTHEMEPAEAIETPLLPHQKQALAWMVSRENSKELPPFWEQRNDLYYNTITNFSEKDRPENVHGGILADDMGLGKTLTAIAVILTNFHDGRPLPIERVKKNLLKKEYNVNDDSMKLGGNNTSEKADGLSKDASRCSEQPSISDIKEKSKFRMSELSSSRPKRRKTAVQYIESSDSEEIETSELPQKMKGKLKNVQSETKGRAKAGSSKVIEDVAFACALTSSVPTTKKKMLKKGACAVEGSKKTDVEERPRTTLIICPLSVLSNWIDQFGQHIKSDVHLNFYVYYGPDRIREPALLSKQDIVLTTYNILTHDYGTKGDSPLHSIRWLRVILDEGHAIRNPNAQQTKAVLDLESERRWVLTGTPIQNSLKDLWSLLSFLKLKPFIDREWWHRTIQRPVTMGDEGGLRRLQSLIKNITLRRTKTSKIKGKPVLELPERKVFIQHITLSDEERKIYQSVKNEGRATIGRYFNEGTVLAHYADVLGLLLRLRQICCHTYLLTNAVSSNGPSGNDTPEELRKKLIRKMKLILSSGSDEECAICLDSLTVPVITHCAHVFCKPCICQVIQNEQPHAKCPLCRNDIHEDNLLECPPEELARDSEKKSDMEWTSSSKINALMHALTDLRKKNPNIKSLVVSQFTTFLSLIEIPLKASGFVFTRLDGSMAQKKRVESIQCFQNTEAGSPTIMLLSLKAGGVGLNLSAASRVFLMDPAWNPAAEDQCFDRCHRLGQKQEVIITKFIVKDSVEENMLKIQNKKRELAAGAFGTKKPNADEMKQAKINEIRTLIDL
inactive: [1] -0.053 | [2] -0.006 | [3] -0.065 | [4] 0.028 | [5] 0.011

GRK6 isoform 2 (UniProt P43250)
Sequence of UniProt P43250 (P43250 whole entry, looked up): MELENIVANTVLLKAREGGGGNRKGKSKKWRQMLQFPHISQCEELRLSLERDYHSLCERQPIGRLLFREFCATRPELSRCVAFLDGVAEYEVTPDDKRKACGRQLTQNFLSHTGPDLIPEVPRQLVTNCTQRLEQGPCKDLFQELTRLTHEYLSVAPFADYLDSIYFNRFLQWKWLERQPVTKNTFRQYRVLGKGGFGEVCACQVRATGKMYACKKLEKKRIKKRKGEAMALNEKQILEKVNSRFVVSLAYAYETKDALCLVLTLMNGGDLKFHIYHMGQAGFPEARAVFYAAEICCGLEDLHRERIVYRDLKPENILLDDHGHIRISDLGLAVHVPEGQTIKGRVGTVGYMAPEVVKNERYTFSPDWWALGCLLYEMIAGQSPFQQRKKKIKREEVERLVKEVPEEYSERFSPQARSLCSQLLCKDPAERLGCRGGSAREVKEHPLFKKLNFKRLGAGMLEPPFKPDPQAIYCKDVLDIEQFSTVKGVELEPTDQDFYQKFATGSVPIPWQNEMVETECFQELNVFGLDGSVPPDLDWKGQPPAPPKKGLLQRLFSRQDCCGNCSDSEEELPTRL
inactive: [1] 0.086 | [2] -0.034 | [3] -0.135 | [4] 0.084 | [5] -0.018

INTS10 (UniProt Q9NVR2)
inactive: [1] -0.015 | [2] -0.057 | [3] 0.023 | [4] -0.077 | [5] -0.003

GTF3C3 (UniProt Q9Y5Q9)
inactive: [1] -0.018 | [2] -0.019 | [3] 0.03 | [4] -0.052 | [5] 0.032

HTT (UniProt P42858)
Sequence of UniProt P42858 (P42858 whole entry, looked up): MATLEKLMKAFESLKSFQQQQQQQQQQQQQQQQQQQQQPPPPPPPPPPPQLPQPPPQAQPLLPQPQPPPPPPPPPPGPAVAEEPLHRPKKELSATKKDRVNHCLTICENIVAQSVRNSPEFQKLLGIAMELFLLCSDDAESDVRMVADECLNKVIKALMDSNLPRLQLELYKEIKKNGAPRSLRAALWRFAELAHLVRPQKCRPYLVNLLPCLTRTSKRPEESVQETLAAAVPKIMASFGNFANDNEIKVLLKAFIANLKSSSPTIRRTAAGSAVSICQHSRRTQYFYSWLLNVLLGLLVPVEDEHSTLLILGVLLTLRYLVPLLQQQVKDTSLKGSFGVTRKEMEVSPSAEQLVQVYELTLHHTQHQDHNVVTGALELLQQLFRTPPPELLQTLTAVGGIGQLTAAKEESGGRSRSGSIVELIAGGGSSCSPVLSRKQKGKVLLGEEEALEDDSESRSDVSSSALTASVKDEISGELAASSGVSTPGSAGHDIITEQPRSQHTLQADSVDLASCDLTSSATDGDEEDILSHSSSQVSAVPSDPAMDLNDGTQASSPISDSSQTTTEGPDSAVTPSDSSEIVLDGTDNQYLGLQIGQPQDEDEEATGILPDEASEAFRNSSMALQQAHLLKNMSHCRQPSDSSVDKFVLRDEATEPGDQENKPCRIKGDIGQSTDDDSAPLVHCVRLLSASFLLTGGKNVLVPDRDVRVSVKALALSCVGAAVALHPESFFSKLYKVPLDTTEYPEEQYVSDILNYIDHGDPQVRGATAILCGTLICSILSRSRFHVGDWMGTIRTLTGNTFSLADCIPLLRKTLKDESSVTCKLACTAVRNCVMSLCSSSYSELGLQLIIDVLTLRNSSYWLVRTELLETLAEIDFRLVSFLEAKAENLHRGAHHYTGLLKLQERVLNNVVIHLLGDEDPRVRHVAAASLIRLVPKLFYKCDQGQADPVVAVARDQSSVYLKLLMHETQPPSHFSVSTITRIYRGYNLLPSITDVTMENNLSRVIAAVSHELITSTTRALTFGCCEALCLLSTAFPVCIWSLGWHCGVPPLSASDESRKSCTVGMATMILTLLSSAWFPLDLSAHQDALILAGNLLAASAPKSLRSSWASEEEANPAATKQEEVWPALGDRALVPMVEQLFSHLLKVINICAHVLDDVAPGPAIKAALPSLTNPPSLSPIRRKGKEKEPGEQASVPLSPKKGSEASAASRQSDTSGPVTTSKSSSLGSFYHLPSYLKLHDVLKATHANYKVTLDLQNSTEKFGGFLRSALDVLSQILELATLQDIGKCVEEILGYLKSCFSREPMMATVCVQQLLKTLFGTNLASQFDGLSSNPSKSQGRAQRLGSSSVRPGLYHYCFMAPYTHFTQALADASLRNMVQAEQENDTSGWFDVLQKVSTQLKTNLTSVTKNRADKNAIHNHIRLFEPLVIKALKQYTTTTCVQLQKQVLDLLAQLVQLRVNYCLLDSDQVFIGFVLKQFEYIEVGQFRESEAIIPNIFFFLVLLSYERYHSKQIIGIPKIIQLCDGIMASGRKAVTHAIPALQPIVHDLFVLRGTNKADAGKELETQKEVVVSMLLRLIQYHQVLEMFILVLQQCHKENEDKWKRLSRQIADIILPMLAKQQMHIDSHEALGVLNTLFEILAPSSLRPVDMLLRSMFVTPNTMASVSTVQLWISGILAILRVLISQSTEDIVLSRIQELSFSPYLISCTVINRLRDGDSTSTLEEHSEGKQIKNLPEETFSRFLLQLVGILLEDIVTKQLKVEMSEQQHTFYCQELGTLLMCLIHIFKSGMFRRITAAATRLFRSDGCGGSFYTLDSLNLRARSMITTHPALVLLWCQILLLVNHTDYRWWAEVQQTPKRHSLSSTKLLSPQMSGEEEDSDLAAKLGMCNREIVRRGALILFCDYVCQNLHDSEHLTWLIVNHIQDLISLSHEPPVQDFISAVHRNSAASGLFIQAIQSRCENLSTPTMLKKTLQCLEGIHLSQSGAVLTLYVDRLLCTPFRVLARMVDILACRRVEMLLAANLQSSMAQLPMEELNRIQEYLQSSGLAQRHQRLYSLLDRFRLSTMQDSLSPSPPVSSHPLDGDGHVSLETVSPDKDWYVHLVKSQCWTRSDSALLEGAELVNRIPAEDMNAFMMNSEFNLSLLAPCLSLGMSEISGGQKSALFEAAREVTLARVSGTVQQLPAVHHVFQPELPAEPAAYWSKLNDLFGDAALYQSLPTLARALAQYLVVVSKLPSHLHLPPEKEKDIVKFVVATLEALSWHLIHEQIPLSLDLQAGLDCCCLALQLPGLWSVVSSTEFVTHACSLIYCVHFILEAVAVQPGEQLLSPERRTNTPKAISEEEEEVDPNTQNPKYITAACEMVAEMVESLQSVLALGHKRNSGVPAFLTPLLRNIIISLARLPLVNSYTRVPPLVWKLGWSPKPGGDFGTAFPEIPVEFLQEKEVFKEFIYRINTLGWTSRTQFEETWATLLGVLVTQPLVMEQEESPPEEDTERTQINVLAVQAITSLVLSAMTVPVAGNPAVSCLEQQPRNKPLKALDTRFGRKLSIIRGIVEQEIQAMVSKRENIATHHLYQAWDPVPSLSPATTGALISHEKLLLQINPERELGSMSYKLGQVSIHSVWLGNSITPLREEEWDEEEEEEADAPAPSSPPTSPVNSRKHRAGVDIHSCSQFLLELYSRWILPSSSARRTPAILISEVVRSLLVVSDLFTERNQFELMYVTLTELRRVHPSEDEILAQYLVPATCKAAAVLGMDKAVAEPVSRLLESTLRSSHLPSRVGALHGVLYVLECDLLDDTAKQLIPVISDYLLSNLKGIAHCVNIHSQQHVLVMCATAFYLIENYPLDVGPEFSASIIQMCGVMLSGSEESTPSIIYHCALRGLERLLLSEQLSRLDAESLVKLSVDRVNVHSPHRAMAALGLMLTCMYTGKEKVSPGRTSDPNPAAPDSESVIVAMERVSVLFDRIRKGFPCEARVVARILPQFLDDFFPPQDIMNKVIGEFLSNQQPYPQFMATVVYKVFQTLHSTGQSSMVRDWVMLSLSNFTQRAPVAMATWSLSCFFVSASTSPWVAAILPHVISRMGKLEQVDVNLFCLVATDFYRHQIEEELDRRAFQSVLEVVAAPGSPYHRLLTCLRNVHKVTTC
inactive: [1] 0.039 | [2] -0.088 | [3] 0.064 | [4] 0.066 | [5] -0.054

HSPB1 (UniProt P04792)
inactive: [1] -0.091 | [2] 0.002 | [3] 0.002 | [4] -0.017 | [5] 0.028
